The source of these data is PubChem BioAssay (NCI).

What all share (assay): NCI-60 one-dose screen, 48 h (100 = growth as untreated, 0 = no growth, -100 = all killed)
What all share (details): 10 µM unless noted

Experiment [1] has as its system NCI-H23 lung.
In experiment [2] the test system is NCI-H226 lung.
The subject of experiment [3] is NCI-H322M lung.
The test system of experiment [4] is HOP-62 NSCLC.
Experiment [5] concerns NCI-H460 lung.
Experiment [6] deals with HOP-92 NSCLC.
Experiment [7] has as its system NCI-H522 lung.
Experiment [8] has as its system A549/ATCC NSCLC.
Experiment [9] deals with 786-0 renal.
For experiment [10], the system named is COLO 205 colon.

“And” between values parts separate entries of the source, which are not always exact repeats. Equal values may be shown once. About 83,000 compounds went through this panel and 20% of them were active in at least one assay; those are over-represented in the sample as a whole.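 Plates (96-well) were seeded with cells, treated with compound at one concentration, and incubated for 48 hours before percent growth was determined.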 A structure can be active in one record and inactive in another. The source made the active and inactive calls. The calls were made as follows: active = growth percent below 10; inactive = the rest.

With `CCCOC(=O)c1nc(N(CC2CCCCC2)C(=O)NC)sc1/N=C/c1ccccc1`, the growth in [1] is 31.1% (inactive); in experiment [2], 56.8% (inactive); in [3] it was 57.9% (inactive); in experiment [4], 25.5% (inactive); in [5], 2.34% (active); in experiment [6], 15.5% (inactive). Also, the growth is -18.4% (active) in experiment [7], 13.6% (inactive) in experiment [8] and 9.27% (active) in experiment [9].

Turning to `CCCCCCCCCCCC[N+]1(CCCCCCCCCCCC)CCCC(C)C1` (stereo not drawn), the growth is -91.9% (active) in [1]; -77% (active) in experiment [2]; -85.9% (active) in experiment [3]; -96.3% (active) in experiment [4]; -90.7% (active) in experiment [5]; -86.5% (active) in experiment [6]. The growth is -90.1% (active) in experiment [7], -98.6% (active) in experiment [8] and -98.4% (active) in experiment [9].

For `CCc1oc2ccccc2c1C(=O)c1cc(Br)c(O)c(Br)c1`, the growth in [1] is 52.9% (inactive); in experiment [2], 84% (inactive); in [3], 118% (inactive); in [4], 81.8% (inactive); in [5], 86.9% (inactive); in [6] it was 0.0238% (active). The values for the growth in experiment [7], in experiment [8] and in [9] were 30.8% (inactive), 66.5% (inactive) and 68.2% (inactive), respectively.

Regarding `COc1ccc(NC(=O)/C(=C/N2C(=O)/C(=C/c3ccc(OC)c(OC)c3)NC2=S)C(C)=O)cc1`, the growth in [1] is 64.5% (inactive); in experiment [2] it was 83.1% (inactive); in experiment [3] it was 71.1% (inactive); in [4], 58.4% (inactive); in [5], 65.6% (inactive); in experiment [6] it was 3.15% (active). For the same molecule, the growth in experiment [7] is 46.8% (inactive); in experiment [8], 63.8% (inactive); in experiment [9] it was 99.2% (inactive).

Regarding `CCCN(CCC)C(=O)c1ccc(C)cc1`, the growth in experiment [1] was 99.3% (inactive); in experiment [2], 81.2% (inactive); in experiment [3], 111% (inactive); in experiment [4], 80% (inactive); in experiment [5] it was 99.8% (inactive); in [6], 66.3% (inactive). Moreover, the growth in experiment [7] is 82.3% (inactive); in experiment [8], 93.2% (inactive); in experiment [9], 98% (inactive).

In the case of `CN=C(N)N/N=C(\c1ccccc1)c1ccc(Br)cc1`, the growth in [1] was 21% (inactive); in experiment [2], 15.6% (inactive); in experiment [3], 0.506% (active); in experiment [4] it was 8.02% (active); in [5], 6.18% (active); in experiment [6], 32.2% (inactive). The growth in experiment [7] was -29.9% (active); in [8], 9.47% (active); in experiment [9], 13.4% (inactive).

For `CCCCC(C=O)(C=C=C(C)C)CC` (stereo not drawn), the growth in experiment [1] is 112% (inactive); in experiment [2], 103% (inactive); in [3], 101% (inactive); in experiment [4], 120% (inactive); in experiment [5] it was 105% (inactive); in experiment [6], 86.4% (inactive). Further, the growth in [7] is 95.5% (inactive); in experiment [8], 94.3% (inactive); in experiment [9], 99.1% (inactive).

Regarding `CCCCCCCCC(=O)OCCCC(CCC(CCC1CCCO1)OC(=O)CCCCCCCC)OC(=O)CCCCCCCC` (stereo not drawn), the growth is 104% (inactive) in experiment [1]; 104% (inactive) in experiment [2]; 102% (inactive) in [3]; 95.6% (inactive) in experiment [4]; 111% (inactive) in experiment [5]; 99% (inactive) in [6]. The growth in experiment [7] is 70.8% (inactive); in [8], 104% (inactive); in experiment [9] it was 97% (inactive); in [10], 111% (inactive).

Regarding `COC(=O)c1ccc(=O)c2nc3/c(=C/O)c(O)cc(=O)c3[nH]c12`, the growth was 15.1% (inactive) in experiment [1]; 34.9% (inactive) in experiment [2]; 29.1% (inactive) in experiment [3]; -9.51% (active) in [4]; 19.9% (inactive) in experiment [5]; -1.12% (active) in experiment [6]. The growth in experiment [7] was 6.78% (active); in experiment [8] it was 27.7% (inactive); in [9] it was 11.8% (inactive); in [10] it was 51% (inactive).

For `CC(C)(C)CC(C)(C)c1ccc(OCCOCCSC(=N)N)cc1`, the growth is 30.8% (inactive) in [1]; 92.4% (inactive) in experiment [2]; 67.9% (inactive) in experiment [3]; 96.1% (inactive) in experiment [4]; 23.4% (inactive) in experiment [5]; 37% (inactive) in [6]. Further, the growth in experiment [7] was -3.81% (active); in experiment [8], 68.8% (inactive); in experiment [9] it was -36% (active); in experiment [10], -80.6% (active).

For `OC(c1cc(-c2ccc(C(F)(F)F)cc2)nc(C(F)(F)F)c1)C1CCCCN1` (stereo not drawn), the growth in [1] is 23.4% (inactive) and -44.7% (active) and 62.5% (inactive); in experiment [2] it was -7.1% (active) and -6.47% (active) and 43.1% (inactive); in experiment [3] it was 48.2% (inactive) and 29.8% (inactive) and 70.3% (inactive); in [4], -69.8% (active) and -89.1% (active) and 57.1% (inactive); in experiment [5], -77.9% (active) and -77.2% (active) and -47.9% (active); in experiment [6], -18.8% (active) and -58.7% (active) and 36.3% (inactive). Also, the growth in experiment [7] was -67.2% (active) and -80.1% (active) and 9.35% (active); in experiment [8], -43% (active) and -44.5% (active) and 35.6% (inactive); in experiment [9], -48.8% (active) and -82.2% (active) and 27% (inactive); in experiment [10], -90.1% (active) and -85.4% (active) and -79.8% (active).

In the case of `N=C1C=C(N)C(=O)c2ccccc21`, the growth in experiment [1] was -82.3% (active); in experiment [2] it was -63% (active); in experiment [3] it was -88.4% (active); in experiment [4], -94.3% (active); in experiment [5] it was -67.8% (active); in experiment [6], -38.8% (active). The growth in experiment [7] was -67% (active); in [8], -71.7% (active); in experiment [9] it was -99.6% (active); in experiment [10], -93.7% (active).

With `O=C1C(=O)c2cccnc2-c2ncccc21`, the growth in [1] was -68.3% (active); in experiment [2] it was -28.7% (active); in experiment [3], 20.5% (inactive); in experiment [4], -44.7% (active); in experiment [5] it was -57.3% (active); in experiment [6] it was -36.9% (active). Also, the growth in experiment [7] is 5.23% (active); in experiment [8] it was 6.49% (active); in [9], -94.1% (active); in experiment [10], -88.5% (active).

Take `O=Nc1ccc2ccccc2c1O`: the growth in experiment [1] was 56.6% (inactive); in experiment [2], 102% (inactive); in experiment [3], 103% (inactive); in [4] it was 95.2% (inactive); in experiment [5] it was 97.5% (inactive); in [6], 90.1% (inactive). Moreover, the growth in experiment [7] is 74.7% (inactive); in experiment [8], 87.1% (inactive); in [9] it was 98% (inactive); in experiment [10], 75.1% (inactive).
